# Laboratory results from ChEMBL document CHEMBL3988442, “University of Dundee, Small-Polar-MMV Screening Library” (2021).
# Target: AMP-activated protein kinase, AMPK (Homo sapiens) (UniProt P54646+O43741+P54619+Q9UGJ0+Q9Y478+Q13131+Q9UGI9)
# Assay: AMP-dependent Kinase enzyme assay. An in vitro enzyme assay that detects ADP turnover that is directly proportional to AMPK activity. This uses naive AMPK that is activated during the assay with MK-8722
# Format: functional
# Set-up: scale not given: direction of the effect not stated beside the values
# Details: 30 µM
row,SMILES,Percent Effect
1,N#Cc1ccc(SCCC(=O)Nc2ccc(CC(N)=O)cc2)cc1,0.314%
2,O=C(NC1CCCC1)N1C[C@H]2CN(c3ccccn3)C[C@@]2(C(=O)O)C1,3.09%
3,COc1ccccc1CNC(=O)C(C)N1CC(n2nc(C)cc2C)C1 (stereo not given),3.14%
4,CN1CCN(CC2(O)CCCN(S(=O)(=O)c3cn[nH]c3)CC2)CC1 (stereo not given),13%
5,COc1ccc(C(=O)NCc2ccco2)nn1,-4.45%
6,NC(=O)CC1CCN(Cc2ccccc2OCC(F)(F)F)CC1,-3.02%
7,CC(=O)N1CCC(NC(=O)CN2CCCc3c(F)ccc(C)c32)CC1,3.84%
8,CC1(C)CC1(C(=O)N1CC(c2cccnc2)C1)c1ccccc1F (stereo not given),-6.17%
9,CC(C)N(C(=O)Cn1cc(Cl)cn1)c1ccccc1,-3.03%
10,Fc1cccc(OC2CCN(CCn3cc4ccccc4n3)CC2)c1,7.33%
11,CS(=O)(=O)N1CCCC(c2cccc(-c3ccccc3F)n2)C1 (stereo not given),12.2%
12,CC(=O)N1CCC(C(=O)N2CCC2c2nc(-c3ccc(C)s3)no2)CC1 (stereo not given),7.15%
13,CC(NC(=O)C1CC1)C(=O)N(C)Cc1ccsc1 (stereo not given),-1.9%
14,O=C1CN([C@@H]2CC[C@@H](NS(=O)(=O)c3ccc(F)cc3)[C@H]2O)CCN1,2.53%
15,CSCCC(=O)N1CCN(CC(C)(C)O)CC1,-5.46%
16,Cn1cc(Cl)c(CN(Cc2ccsc2)CC2CCCO2)n1 (stereo not given),2.65%
17,Cn1ncnc1NCc1ccc(Br)cc1,6.33%
18,Cc1ccc(O)c(CN2CCCCC2CCN2CCOCC2)c1 (stereo not given),8.46%
19,O=S(=O)(NCCc1cn2ccccc2n1)N1CCOCC1,3.56%
20,COc1cc2c(cc1OC)CN(C(=O)NCC1CCCO1)CC2 (stereo not given),-8.87%

row,SMILES,Percent Effect
1,CCCN1C(=O)[C@H]2CC[C@@H]1CN(S(=O)(=O)c1cccc(Cl)c1)C2,7.5%
2,Cc1cccc(CN2CCCC2c2cccc(Nc3nccs3)n2)c1 (stereo not given),6.23%
3,CS(=O)(=O)CC1(CNc2c(C#N)cnc3ccc(Cl)cc23)CC1,5.05%
4,Cc1cc(C(=O)NC(C)CC(=O)c2ccco2)[nH]n1 (stereo not given),2.92%
5,O=C(CCC(=O)N1CCNC(=O)C1c1cccc(F)c1)NC1CCCC1 (stereo not given),-9.49%
6,CC(C)c1nccc(CN(C)Cc2cnn(-c3ccccc3)c2)n1,-5.06%
7,COC(=O)CC1CCCCN1CC(=O)Nc1ccc(F)cc1Cl (stereo not given),8.66%
8,Cc1nc(N)cc(NCc2csc(N(C)C)n2)n1,-14.5%
9,CN(C)C(=O)CN1CCCC(c2nccnc2-c2cccc(Cl)c2)C1 (stereo not given),19.9%
10,O=C(Nc1cn[nH]c1)NC1CCN(c2ccccc2OC(F)F)C1 (stereo not given),-1.4%
11,C1=C(CNC2CCc3ncnn3C2)COc2ccccc21 (stereo not given),10.9%
12,COc1ccc2c(c1)CCCC2CC(=O)NCC(C)(C)C(=O)O (stereo not given),0.926%
13,CC(C)CC(=O)N1Cc2ccccc2CC1C(=O)Nc1nccs1 (stereo not given),-4.39%
14,COc1ncnc(N)c1CNCCc1ccc(-n2cccn2)cc1,6.72%
15,Cc1cc(CN(C)C(=O)c2cc(COc3ccccc3)[nH]n2)n[nH]1,1.22%
16,COc1ccccc1C(NC(=O)CN(C)C(C)C)c1noc(C)n1 (stereo not given),-4.19%
17,CCN(Cc1nccn1C)C1CCN(c2ccccc2)C1=O (stereo not given),-7.13%
18,CN(C(=O)c1ccncc1)c1nnc(C2CCOC2)s1 (stereo not given),12.1%
19,COc1cccc(CCn2ccnc2-c2cn(C3CCNCC3)nn2)c1,-20.9%
20,N#CCCN(CCC#N)C(=O)c1cccc(N2CCNC2=O)c1,-2.85%
